Source: PubChem BioAssay
Sampled rows, rich in hits. Any-hit rate of the full collection: about 8.8%.
IL-1B inflam inh – inhibitors of inflammasome signaling (IL-1 beta secretion) | THP-1 LPS/ATP IL-1B secretion, AlphaLISA, 16 h; hits give low values | activity change, % at 57.5 µM | 360,000 tested, 4.7% active | AID 743279; in the data active means activity change below about -50%; inconclusive means mostly about -30% to -49%
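Secreted IL-1B measured by AlphaLISA bead assay after 16 h compound exposure of THP-1 cells; compounds (final up to 57.5 uM) added 1 h before LPS (250 ng/mL) and ATP (1.25 mM) stimulation; lower signal means less secretion.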
KB-V1 MDR tox – KB-V1 MDR subline cytotoxicity | KB-V1 MDR cells viability, CellTiter-Glo, 72 h | Potency, µM (top dose mostly 46.1 µM), usual class: cytotoxic | 400,000 tested, 3.4% active | AID 1347076; further: potency means the concentration at half of the fitted maximal effect; nearly all actives have a fitted effect of over 60% in size
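Compound-treated KB-V1 multidrug-resistant cells, 72 h, 37 degrees C; viability by CellTiter-Glo. Fitted qHTS curves give the values.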
KB-3-1 tox – kills parental KB-3-1 adenocarcinoma cells | Potency, µM (doses to about 46.1 µM), hits mostly cytotoxic | KB-3-1 viability, CellTiter-Glo ATP luminescence, 72 h | AID 1347075 | 400,000 tested, 1.4% active; further: potency means the concentration at half of the fitted maximal effect; nearly all actives have a fitted effect of over 60% in size
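KB-3-1 cells, DMEM (no phenol red) + 10% FBS; compound by pin transfer, 72 h, 37 °C. Readout: CellTiter-Glo luminescence after 10 min. Data normalized, curve-fitted.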
HT1080 IDH1KD tx – HT-1080 IDH1 knockdown cell toxicity (counter line). HT-1080 IDH1 knockdown viability, ATP luminescence, 48 h. Potency, µM (highest dose often 46.1 µM), for inactives: top-dose activity, negative = toxicity, hits mostly cytotoxic. 360,000 tested, 2% active;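 further: potency means the concentration at half of the fitted maximal effect; 0% = DMSO wells and -100% = cell-free medium wells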
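Assay cells: HT-1080 with IDH1 knockdown, 750 per well, RPMI/5% FBS. Exposure: 48 h at 37 °C following 2 h pre-incubation. Read: CellTiter-Glo luminescence; fitted concentration-response, curve class assigned.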
HT1080NT lethal – kills 2HG-producing HT-1080-NT fibrosarcoma cells; HT-1080-NT fibrosarcoma viability, CellTiter-Glo ATP luminescence, 48 h; Potency, µM (top dose mostly 46.1 µM), without a hit: at the highest dose activity, negative = less viability, actives largely listed as cytotoxic; 360,000 tested, 1.6% active; AID 686970;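 further: NT is the 2HG producing partner of a matched IDH1 knockdown line; potency means the concentration at half of the fitted maximal effect; 0% = DMSO-treated cells and -100% = media-only wells without cells; nearly all actives have a fitted effect of over 55% in size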
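Viability by CellTiter-Glo luminescence after 48 h compound exposure at 37C of HT-1080-NT cells (750/well, RPMI, 5% FBS). % activity scaled between DMSO wells and medium-only wells, then curve-fitted and categorized by curve class.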
* marks the source's active call; other numbers are inactive results; i = inactive; ? = inconclusive; nt = no result shown; ! = not active in a repeat; [ ] = remark or other dose. Unless noted, the call rests on the fitted dose curve; in most records, active means well fitted curve in the direction sought with a large enough effect; inconclusive means small, poorly fitted or top-dose-only effect, or another doubt; inactive means no such curve, though single readings can be large; an effect the other way counts as inactive or inconclusive. Unless noted, on the % scale 0 is the no-effect control and ±100 the full control effect.

SMILES	IL-1B inflam inh	KB-V1 MDR tox	KB-3-1 tox	HT1080 IDH1KD tx	HT1080NT lethal
COc1ccccc1-c1nnc2sc(-c3cc4ccccc4o3)nn12	101.2	?	0.517µM*	1.46µM*	?
COc1ccc(CNC(=O)C2CC(C)=CCC2C(=O)O)cc1 (stereo unspecified)	73.7	?	i	11.2%	11.2%
O=C(Nc1ccc(OC(F)F)cc1)Nc1cccc(C(F)(F)F)c1	-80.4*	13µM*	8.2µM*	?	?
Cc1cccc2cc(CN(Cc3ccco3)S(=O)(=O)c3ccc4c(c3)OCCO4)c(=O)[nH]c12	-56.4*	i	i	?	?
COC(=O)Cn1ncc2c3ccccc3n(Cc3ccccc3)c2c1=O	14.5	23.1µM*	i	-17.1%	-7.7%
COc1ccc(C(=O)Nc2ccc([N+](=O)[O-])cn2)c(OC)c1	-0.7	i	i	22.5%	15.4%
Cc1ccc(S(=O)(=O)Nc2ccc(NC(=O)Nc3cccc(C(F)(F)F)c3)cc2)cc1	-97.1*	?	?	?	?
Cc1ccc(OCC(O)CN2CCN(Cc3ccc4c(c3)OCO4)CC2)c(C)c1 (stereo unspecified)	-60.0*!	i	i	-29.7%	?
CCC(C)NCCOCCOc1ccc(Cl)c(C)c1C (stereo unspecified)	-8.8	?	?	20.6µM*	?
CCCn1cc2c(c1-c1ccc(C)cc1)c(=O)n(C)c(=O)n2C	8.4	i	i	-5.9%	-2.4%
CCOC(=O)CC1(C)NC(=O)c2c(C)sc(C(=O)OCC)c2N1 (stereo unspecified)	32.3	16.4µM*	i	-1.3%	0.1%
CCN(CC)CCCN(C(=O)c1ccco1)c1nc(-c2ccc(Cl)cc2)cs1	-67.4*	i	i	14.6µM*	23.1µM*
COCCCn1c(=N)c(C(=O)NCC2CCCO2)cc2c(=O)n3cccc(C)c3nc21 (stereo unspecified)	6.0	?	?	-3.2%	0.7%
CCOC(=O)Cc1csc(NS(=O)(=O)c2ccc([N+](=O)[O-])cc2)n1	3.9	i	i	5.4%	13.4%
O=C(c1cc(F)c(F)c(F)c1F)N1CCN(C(=O)C2CCCO2)CC1 (stereo unspecified)	5.5	i	i	-6.4%	-1.0%
CCN(CC)S(=O)(=O)c1ccc(C)c(NC(=O)COC(=O)CCC(=O)c2cccs2)c1	17.4	i	i	7.8%	-3.4%
CCOC(=O)Cn1ccc(NC(=O)c2ccc3c(c2)OCO3)n1	-95.3*	i	i	1.1%	1.1%
CCN(CC)CCNC(=O)C(=O)Nc1cc2c3c(c1)CCC(=O)N3CCC2	-61.6*	i	i	3.9%	9.0%
CNC(=O)c1ccc(Nc2nc(-c3ccccc3)nc3ccccc23)cc1	-89.8*	?	i	18.4µM*	18.4µM*
O=C(NCCc1ccc(Cl)cc1)c1ccc2c(c1)N(Cc1c(F)cccc1Cl)C(=O)CS2	nt	i	i	nt	nt
Cc1cc(C)c(S(=O)(=O)N2CCOC2CNC(=O)C(=O)NCCN2CCOCC2)c(C)c1 (stereo unspecified)	-2.8	nt	nt	-0.7%	-0.3%
Cc1ccc2nc(NC(=O)CN(C)S(=O)(=O)c3cccc4nsnc34)sc2c1	1.8	?	?	8.2µM*	?
Cc1ccc(-c2nc(Nc3cccc(O)c3)c3ccccc3n2)cc1	?	i	i	-27.8%	?
COc1cccc(/C=C/c2nc(C#N)c(NCCc3ccc(OC)c(OC)c3)o2)c1	nt	i	i	nt	nt
CCC(=O)Nc1cccc(C(=O)/C=C/c2cccs2)c1	-94.5*	i	i	-10.3%	-6.7%
CC(C)n1nc(C(=O)Nc2cccc(S(=O)(=O)N3CCOCC3)c2)c2ccccc2c1=O	2.4	i	i	-9.2%	-2.1%[9.24 µM]
CC(=O)Nc1cccc(-c2cc(-c3c(Cl)cccc3Cl)no2)c1	?	i	i	1.5%	-0.6%
